Data reported in PubChem BioAssay.
Active and inactive are the calls of the source. Unless noted, how the calls were made is not given here.

What was measured:
[1] = A549 cell viability effects, profiling panel, calcein-AM fluorescence, 48 h, basal (AID 1162); details: higher = more signal; further: test concentration not given here
[2] = adipocyte viability effects, profiling panel, cell-based, 3T3-L1 adipocytes, calcein-AM fluorescence, 48 h, basal (AID 1163); details: 3T3-L1 adipocytes viability, higher = more signal; further: test concentration not given here
[3] = HepG2 cell viability effects, profiling panel, calcein-AM fluorescence, 48 h, basal (AID 1164); details: higher = more signal; further: test concentration not given here
[4] = MM1S cell viability effects, profiling panel, calcein-AM fluorescence, 48 h, basal (AID 1165); details: higher = more signal;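 further: viability of MM1S multiple myeloma cells under basal unstimulated conditions; test concentration not given here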
[5] = basal RPMI8226 viability, no added stimulus, profiling panel, cell-based, calcein-AM fluorescence, 48 h, PK04 Diversity Set (AID 1166); details: RPMI8226 myeloma viability, higher = more signal;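 further: cells grown under basal conditions without added stimulus; test concentration not given here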
[6] = basal HepG2 mitochondrial membrane potential changes, profiling panel, cell-based, JC-1 fluorescence, 24 h, 100 nL compound (AID 1167); details: higher = more signal; further: test concentration not given here
[7] = basal 3T3-L1 adipocyte mitochondrial potential changes, profiling panel, cell-based, JC-1 fluorescence, 3T3-L1 adipocytes, 24 h, 100 nL compound (AID 1168); details: JC-1 mitochondrial fluorescence, higher = more signal, called active from +8 up or from −8 down; further: test concentration not given here
[8] = basal RPMI8226 mitochondrial membrane potential changes, profiling panel, cell-based, JC-1 fluorescence, 24 h, 100 nL compound (AID 1169); details: RPMI8226 myeloma, JC-1 mitochondrial potential fluorescence, higher = more signal; further: test concentration not given here
[9] = basal MM1S mitochondrial membrane potential changes, profiling panel, cell-based, JC-1 fluorescence, 24 h, 100 nL compound (AID 1170); details: higher = more signal; further: test concentration not given here
[10] = A549 lung cancer cell viability effects, profiling panel, resazurin fluorescence, 24 h, PK04 Diversity Set (AID 1171); details: higher = more signal, called active from +8 up or from −8 down; further: test concentration not given here
[11] = HepG2 liver cancer cell viability effects, profiling panel, resazurin fluorescence, 24 h, PK04 Diversity Set (AID 1172); details: higher = more signal; further: test concentration not given here
[12] = basal S. cerevisiae growth modulation, no modifier, primary screen, OD600, strain BY4716, 24 h, basal condition (AID 1173); details: OD600, 24 h, higher = more signal, called active from +8 up or from −8 down
[13] = MM1S myeloma cell viability, profiling panel, resazurin fluorescence, basal, 24 h, PK04 Diversity Set (AID 1174); details: higher = more signal, called active from +8 up or from −8 down;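 further: MM1S multiple myeloma cell line; test concentration not given here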
[14] = target: Dihydroorotate dehydrogenase (quinone), mitochondrial (Plasmodium falciparum (isolate 3D7)) (UniProt Q08210); assay: PfDHODH enzyme inhibitors, primary screen, biochemical, C-terminal His tag, absorbance 600 nm (AID 1175); details: DCIP absorbance 600 nm, higher = more signal, called active from +8 up or from −8 down;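 further: recombinant parasite enzyme with a five histidine tag at its C terminus; test concentration not given here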
[15] = P. aeruginosa biofilm formation inhibitors, primary screen, strain PAO1, LB-PBS medium, absorbance 600 nm (AID 1176); further: test concentration not given here; details: P. aeruginosa PAO1 growth/biofilm, A600, 12 h; higher = more signal
[16] = S. cerevisiae RM11-1a growth modifiers, primary screen, strain RM11-1a, OD600, basal, 24 h (AID 1177); details: OD600, 24 h, higher = more signal, called active from +8 up or from −8 down;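 further: cultures grown under basal conditions with no added stressor; test concentration not given here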
[17] = E. coli acrAB mutant growth effects, primary screen, E. coli filamentation inducers, strain DRC39, OD650, 24 h (AID 1178); details: higher = more signal, called active from +8 up or from −8 down;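 further: growth measured as culture turbidity by optical density at 650 nm; test concentration not given here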
[18] = E. coli acrAB mutant growth effects, primary screen, E. coli filamentation inducers, strain DRC39, OD650, 48 h (AID 1179);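 further: screen aims at cell division blockers that make cells filament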; details: E. coli DRC39 delta-acrAB growth, higher = more signal, called active from +8 up or from −8 down
[19] = RPMI8226 myeloma cell viability, profiling panel, resazurin fluorescence, basal, 24 h, PK04 Diversity Set (AID 1180); details: higher = more signal;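 further: RPMI8826 multiple myeloma cell line at 5000 cells per well; test concentration not given here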
[20] = target: E3 ubiquitin-protein ligase XIAP (Homo sapiens) (UniProt P98170); assay: XIAP binders, primary screen, biophysical, small-molecule microarray, fluorescence 635 nm (AID 1181); details: small-molecule microarray binding, higher = more signal;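 further: score merges 667 nm emission and signal to noise over triplicate slides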
Sequence of E3 ubiquitin-protein ligase XIAP (Homo sapiens) (P98170 whole entry, looked up): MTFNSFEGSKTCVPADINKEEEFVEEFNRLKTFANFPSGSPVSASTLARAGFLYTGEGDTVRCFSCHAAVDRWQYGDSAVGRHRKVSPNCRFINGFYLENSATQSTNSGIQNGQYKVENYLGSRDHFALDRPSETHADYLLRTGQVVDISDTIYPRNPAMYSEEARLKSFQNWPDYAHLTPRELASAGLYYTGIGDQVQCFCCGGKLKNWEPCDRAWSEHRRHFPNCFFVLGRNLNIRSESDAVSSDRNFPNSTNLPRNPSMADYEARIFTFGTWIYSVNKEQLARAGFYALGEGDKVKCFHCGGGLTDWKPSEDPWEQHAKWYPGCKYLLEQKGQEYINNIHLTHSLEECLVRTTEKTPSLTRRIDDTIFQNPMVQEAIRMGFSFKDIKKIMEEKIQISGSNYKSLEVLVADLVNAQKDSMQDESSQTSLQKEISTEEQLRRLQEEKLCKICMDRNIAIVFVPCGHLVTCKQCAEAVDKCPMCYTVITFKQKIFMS

Sequence of Dihydroorotate dehydrogenase (quinone), mitochondrial (Plasmodium falciparum (isolate 3D7)) (Q08210 whole entry, looked up): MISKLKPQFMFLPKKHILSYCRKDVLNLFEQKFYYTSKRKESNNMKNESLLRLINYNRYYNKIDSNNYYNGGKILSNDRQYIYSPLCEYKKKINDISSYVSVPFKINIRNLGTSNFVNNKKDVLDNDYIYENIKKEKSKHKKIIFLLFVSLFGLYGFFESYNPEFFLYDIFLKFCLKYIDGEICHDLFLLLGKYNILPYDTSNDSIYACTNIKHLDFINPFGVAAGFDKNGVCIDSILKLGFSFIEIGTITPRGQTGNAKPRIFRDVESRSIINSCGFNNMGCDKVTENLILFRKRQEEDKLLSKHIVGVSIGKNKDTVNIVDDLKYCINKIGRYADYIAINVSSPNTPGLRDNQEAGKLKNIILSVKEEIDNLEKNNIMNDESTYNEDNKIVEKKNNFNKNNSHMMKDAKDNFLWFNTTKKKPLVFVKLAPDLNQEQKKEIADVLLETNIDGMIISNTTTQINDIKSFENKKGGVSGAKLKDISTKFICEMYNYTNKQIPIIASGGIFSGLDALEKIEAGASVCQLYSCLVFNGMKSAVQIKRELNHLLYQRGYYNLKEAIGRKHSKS

SMILES	z-score [1]	z-score [2]	z-score [3]	z-score [4]	z-score [5]	z-score [6]	z-score [7]	z-score [8]	z-score [9]	z-score [10]	z-score [11]	z-score [12]	z-score [13]	composite z-score [14]	z-score [15]	z-score [16]	z-score [17]	z-score [18]	z-score [19]	composite z-score [20]
CCCCN1CC=CC23O[C@@H]4C=CCCOC(=O)C4[C@H]2C(=O)N(CCCCCCO)[C@@H]3C1=O (stereo not given in full)	0.384	-0.585	0.441	1.51	-0.363	0.493	0.271 (inactive)	-0.109	-0.399	-0.176 (inactive)	0.0635	0.254 (inactive)	-0.846 (inactive)	-1.01 (inactive)	-0.14 (inactive)	0.308 (inactive)	0.013 (inactive)	0.383 (inactive)	-0.461	-0.141
COCCOC(=O)N1C(=O)[C@@]2(c3cc(C#CCC(C(=O)OC)C(=O)OC)ccc31)[C@H](C(=O)Nc1nc3ccccc3s1)[C@H]1C(=O)O[C@H](c3ccccc3)[C@H](c3ccccc3)N1[C@@H]2c1ccccc1OCCO	1.84	0.6	1.31	-0.139	0.199	-2.23	0.803 (inactive)	-0.859	-1.19	-0.454 (inactive)	-0.397	1.3 (inactive)	-1.38 (inactive)	-0.715 (inactive)	2.96 (inactive)	2.8 (inactive)	0.0871 (inactive)	0.642 (inactive)	-0.39	0.109
CC(C)C(CO)N1C(=O)[C@@H]2C3C(=O)OCCC/C=C\[C@H]3OC23C=CCN(CCN2CCOCC2)C(=O)[C@@H]13 (stereo not given in full)	1.12	-0.453	-0.66	0.171	-0.378	-0.936	-0.173 (inactive)	-0.759	-0.359	-0.702 (inactive)	-0.723	0.384 (inactive)	-0.686 (inactive)	-3.09 (inactive)	0.109 (inactive)	-0.0505 (inactive)	1.01 (inactive)	0.566 (inactive)	-0.586	0.0191
CCCC[C@H]1OB(O)C[C@H]2C1=C(COC)Cn1c(=O)n(-c3ccccc3)c(=O)n12	0.0913	-0.21	-0.136	-1.16	-0.657	0.0213	-0.199 (inactive)	0.454	-0.73	0.921 (inactive)	-0.248	-0.607 (inactive)	-0.228 (inactive)	-0.485 (inactive)	0.0937 (inactive)	0.523 (inactive)	0.451 (inactive)	0.452 (inactive)	-0.214	-0.053
COc1cc(C(O)C2C=CC3C(=O)NC(=O)C3N2Nc2ccccn2)cc(OC)c1OC (stereo not given)	-0.928	-0.66	-1.31	-0.494	0.611	-1.2	-0.524 (inactive)	-0.0982	-0.0424	-0.706 (inactive)	-0.927	0.979 (inactive)	-1.57 (inactive)	1.14 (inactive)	1.16 (inactive)	0.228 (inactive)	-1.24 (inactive)	-0.397 (inactive)	-2.04	-0.031
COCCCNC(=O)[C@]1(CCC(=O)OC(C)(C)C)N=C(c2ccc(OCCCO)cc2)O[C@@H]1c1ccccc1CN=[N+]=[N-]	-0.651	-0.579	-0.421	-0.658	0.338	-0.255	-0.2 (inactive)	-0.315	-0.272	0.743 (inactive)	0.49	-0.199 (inactive)	-0.123 (inactive)	0.249 (inactive)	1.56 (inactive)	-0.123 (inactive)	0.323 (inactive)	-0.187 (inactive)	-0.0741	0.23
COC(=O)[C@@]1(Cc2ccc(OC)cc2)[C@@H]2C(=CC(=O)[C@H]2CC(=O)C(=O)N2CCCC2)CN1C(=O)c1ccccc1	-0.0504	-0.386	-0.167	-0.565	-1.17	0.718	-0.407 (inactive)	-0.356	-1.69	0.408 (inactive)	1.82	1.1 (inactive)	-0.846 (inactive)	1.7 (inactive)	-0.374 (inactive)	0.423 (inactive)	-0.0187 (inactive)	0.798 (inactive)	-0.663	-0.0118
NC(=O)NCC#Cc1ccc2c(c1)[C@]1(C(=O)N2)[C@H](C(N)=O)[C@H]2C(=O)O[C@H](c3ccccc3)[C@H](c3ccccc3)N2[C@@H]1c1ccc(O)cc1	-0.851	-0.842	-0.848	0.201	0.375	-1.73	-0.344 (inactive)	-0.758	-0.094	0.808 (inactive)	0.584	-0.911 (inactive)	0.204 (inactive)	-0.405 (inactive)	-0.212 (inactive)	-0.732 (inactive)	0.0883 (inactive)	-0.612 (inactive)	-0.0275	0.156
Oc1ccc2cc[n+](Cc3sc4ccccc4c3Cl)cc2c1	-0.66	0.552	-0.934	0.241	-1.86	-1.4	-0.0649 (inactive)	0.376	1.78	-0.655 (inactive)	-1.23	-0.225 (inactive)	-1.42 (inactive)	-0.427 (inactive)	-0.0748 (inactive)	0.474 (inactive)	-0.257 (inactive)	-0.952 (inactive)	-0.624	-0.0095
CN1C(=O)C2C=CC(C(O)c3ccccc3)N(N(c3ccccc3)c3ccccc3)C2C1=O (stereo not given)	-0.948	-0.669	-0.373	0.0913	-0.383	-0.885	-0.791 (inactive)	0.538	0.102	-0.166 (inactive)	-0.112	0.833 (inactive)	-0.728 (inactive)	0.0002 (inactive)	0.226 (inactive)	0.579 (inactive)	-0.854 (inactive)	0.139 (inactive)	-0.323	0.259
COCCOC(=O)N1C(=O)[C@@]2(c3cc(C#CCNC(N)=O)ccc31)[C@H](C(=O)N1CCN(c3ncccn3)CC1)[C@H]1C(=O)O[C@H](c3ccccc3)[C@H](c3ccccc3)N1[C@@H]2c1ccc(OCCO)cc1	0.572	0.148	0.548	0.63	0.287	-2.07	1.6 (inactive)	-0.863	-1.51	-0.465 (inactive)	-0.488	1.51 (inactive)	-0.814 (inactive)	-0.0103 (inactive)	2.43 (inactive)	2.16 (inactive)	0.142 (inactive)	0.567 (inactive)	-0.83	0.0627
C=C[C@H](CO)NS(=O)(=O)c1ccc(Br)cc1	1.52	0.131	1.34	-0.328	-0.451	0.63	0.489 (inactive)	0.3	0.525	0.204 (inactive)	0.578	0.0356 (inactive)	0.44 (inactive)	-1.05 (inactive)	-0.621 (inactive)	0.34 (inactive)	0.328 (inactive)	0.276 (inactive)	0.0112	-0.0559
O=C1C2C=CC(C(O)c3cccc4ccccc34)N(Nc3ccccc3F)C2C(=O)N1c1ccccc1 (stereo not given)	-1.05	-1.47	-0.231	0.121	-0.345	-1.86	-0.794 (inactive)	0.355	-1.68	-0.232 (inactive)	0.0332	-0.103 (inactive)	-0.186 (inactive)	-0.629 (inactive)	1.11 (inactive)	0.0054 (inactive)	-0.844 (inactive)	-0.204 (inactive)	0.0889	0.321
CN1C(=O)C2C=CC(C(O)c3ccco3)N(Nc3ccccc3)C2C1=O (stereo not given)	-0.835	-1.12	-0.315	-1.34	-0.137	-1.67	-0.783 (inactive)	0.819	-0.101	-0.579 (inactive)	-0.86	1.35 (inactive)	-0.944 (inactive)	1.24 (inactive)	1.41 (inactive)	1.61 (inactive)	-0.436 (inactive)	-0.0442 (inactive)	-0.328	0.42
COC(=O)C[C@H]1O[C@]2(C(=O)N(C)c3ccccc32)[C@@H](C)[C@@H]1[Si](C)(C)F	0.0967	0.587	1.21	0.0544	-0.804	0.65	-0.125 (inactive)	0.452	0.632	2.22 (inactive)	0.951	-2.55 (inactive)	1.55 (inactive)	-1.49 (inactive)	0.908 (inactive)	-2.64 (inactive)	1.51 (inactive)	0.847 (inactive)	2.42	0.103
COC(=O)c1c(CC[C@@H](CO)NC(=O)NCCn2cc(C3(O)CCCC3)nn2)oc(C(C)=O)c1C(=O)OC	-0.298	0.154	0.122	0.454	0.206	-0.0184	-0.543 (inactive)	0.586	-0.152	-0.957 (inactive)	-0.777	-0.394 (inactive)	-0.691 (inactive)	-0.35 (inactive)	0.173 (inactive)	-0.77 (inactive)	-0.426 (inactive)	-0.828 (inactive)	-0.581	-0.0343
CCCC[C@@H]1C[C@H]1[C@@H](NC(=O)c1cccs1)c1ccc(-c2ccccc2)cc1	-0.997	-0.537	-0.0352	-0.802	-0.38	0.565	-1.56 (inactive)	-0.233	-0.815	1.71 (inactive)	1.13	0.748 (inactive)	0.921 (inactive)	-1.02 (inactive)	1.03 (inactive)	0.822 (inactive)	-0.409 (inactive)	-0.384 (inactive)	0.661	0.416
